Marburg entry inh – qHTS for inhibitors of binding or entry into cells for Marburg Virus. Marburg virus pseudotyped entry inhibition, cell reporter. Potency, µM (doses to about 37.8 µM), for inactives: top-dose activity change, negative = inhibition, most hits filed as inhibitors. actives 1.8% (n = 300,000). AID 540276, 2011; calls by dose curve; tested in HEK293 cells; note: potency is the fitted concentration of half-maximal effect
FMDV antiviral – High Throughput Screening for Foot and Mouth Disease Virus Antivirals | FMDV antiviral cell-based qHTS | Potency, µM (highest dose often 57.9 µM), without a hit: at the highest dose activity change, negative = inhibition, hits mostly inhibitors | actives 1.2% (n = 410,000); calls by dose curve; tested in HEK293T cells; note: read-out not given here; potency is the fitted concentration of half-maximal effect; nearly all actives have a fitted effect of over 45% in size
Vaccinia mCherry – qHTS for Stage-Specific Inhibitors of Vaccinia Orthopoxvirus: mCherry Reporter Primary qHTS; Vaccinia virus mCherry reporter infection, fluorescence; Potency, µM (top dose mostly 36.5 µM), for inactives: at the top dose activity change, negative = inhibition, most hits filed as inhibitors; actives 0.63% (n = 310,000); calls by dose curve; tested in A549 cells; note: potency is the fitted concentration of half-maximal effect; nearly all actives have a fitted effect of over 35% in size
Lassa entry inh – qHTS for Inhibitors of binding or entry into cells for Lassa Virus. Lassa virus pseudotype entry inhibition, cell reporter. Potency, µM (top dose mostly 37.9 µM), inactives show at the top dose activity change, negative = inhibition, actives largely listed as inhibitors. actives 1.2% (n = 300,000); calls by dose curve; tested in HEK293 cells; note: potency is the fitted concentration of half-maximal effect; nearly all actives have a fitted effect of over 50% in size
Vaccinia Venus – qHTS for Stage-Specific Inhibitors of Vaccinia Orthopoxvirus: Venus Reporter Primary qHTS; actives 0.46% (n = 330,000); Potency, µM (highest dose often 36.5 µM), inactives show at the top dose activity change, negative = inhibition, most hits filed as inhibitors; AID 720580, 2013; Vaccinia virus Venus reporter expression, fluorescence; calls by dose curve; tested in A549 cells; note: potency is the fitted concentration of half-maximal effect; nearly all actives have a fitted effect of over 30% in size
HCMV antiviral – qHTS Assay for inhibitors of the human cytomegalovirus (HCMV). AID 1259415, 2018. activity change, negative = inhibition, % at 57.5 µM. actives 4.5% (n = 410,000). HFF cells, HCMV-luciferase reporter, 72 h; stronger effect = lower value; in the data active = activity change below about -60%; inconclusive = no clear call, values can overlap the other calls; inactive = above about -39%
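Compounds were evaluated in HFFs infected with an HCMV luciferase reporter virus (MOI 1 PFU/cell). Luciferase in lysates collected 72 h post infection served as the replication measure.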
* hit, by the source's call; i = inactive; ? = inconclusive; / = no result given; [ ] = remark or other dose. An excerpt weighted towards active compounds, which were near 6.5% of everything screened. % is set by controls: 0 for no effect and ±100 for the full control effect.

SMILES	Marburg entry inh	FMDV antiviral	Vaccinia mCherry	Lassa entry inh	Vaccinia Venus	HCMV antiviral
Cc1ccc2[nH]c(=O)c3cc(C(=O)NCCC(C)C)sc3c2c1	/	-27%	/	/	/	-19
C=CCOC(=O)C(C(C)=O)[C@@H](NC(=O)OC)c1ccc(F)cc1 (stereo partly specified)	20%[14.2 µM]	/	/	/	/	/
CC(C)(C)c1cc(NCc2ccccn2)n2ncc(-c3ccc(Cl)cc3)c2n1	/	4%	/	/	/	-15
CO[C@H]1[C@H](NC(=O)c2ccsc2)c2ccccc2C12CCN(Cc1cccn1-c1ccccn1)CC2	/	-16%	-7%	/	1%	/
COc1ccc(CNCc2c(O)c(Cl)cc3c(C)c(C)c(=O)oc23)c(OC)c1	-17%	-13%	-14%	12%	-6%	-70*
COCCn1c(SCC(=O)Nc2ccc(F)c(Cl)c2)nc2c(oc3ccccc32)c1=O	12%[46.1 µM]	-2%	?	/	-22%	-80*
Cc1cccc(-n2ncc(C(=O)Nc3ccc4c(c3)OCO4)c2C2CCN(C(=O)OC(C)(C)C)CC2)c1	/	20%	-15%	1%[46.1 µM]	-4%	?
C=C1CCC[C@]2(C)C[C@H]3OC(=O)C(CNCCN(CC)CC)[C@H]3CC12 (stereo partly specified)	?	-14%	4µM*	?	3.2µM*	-21
COc1ccc(NC(=O)C2SC(=S)N=C2N)cc1 (stereo unspecified)	9%	/	/	/	/	/
CCOC(=O)c1cccn1C1C(=O)N(Cc2ccc(OC)cc2)c2ccccc21 (stereo unspecified)	/	/	/	/	/	-27
CCCOc1ccc(CNC(=O)CCCn2ncn3c(cc4sc(CC)cc43)c2=O)cc1	?	-7%	-5%	/	-14%	-21
CN(C)S(=O)(=O)Oc1cccc(C(=O)Nc2ccccc2Cl)c1	31%	-8%	/	-11%	/	9
O=C(CNC(=S)N(Cc1ccccc1F)C1CCCCC1)NCC1CCCO1 (stereo unspecified)	?	0%	-28%	4.5µM*	?	-61*
CCN(CC)S(=O)(=O)c1ccc2[nH]cc(C(=O)NCCN3CCCCCC3)c(=O)c2c1	-12%	-3%	2%	?	2%	-17
Nc1c(N(Cc2ccccc2)C(=O)COc2cccc(Cl)c2)c(=O)[nH]c(=O)n1Cc1ccccc1	-23%	?	-17%	-20%	-6%	-78*
c1ccc(CCNc2nc(-c3ccccn3)nc3ccccc23)cc1	?	?	-23%	?	-16%	-103*
CCN1C(=NCCCCO)N[C@@H](CCc2ccccc2)[C@H](C(=O)OC)[C@H]1C	9%[14.2 µM]	/	/	?	/	/
CCCS(=O)(=O)NCc1c(C)ncc2c1CCN(C(=O)c1cccc(-c3ccccc3F)c1)C2	/	7%	-3%	/	17%	/
CN1CCN(CCC(=O)Nc2ccc(Cl)cc2)CC1	7%[46.1 µM]	80%	1%	-3%[46.1 µM]	-1%	24
C/C(=N/NC(=O)c1ccc(C(C)(C)C)cc1)c1ccccn1	?	-10%	2.8µM*	?	?	-98*
S=C(NCCc1ccccc1)NC1CCC(NC(=S)NCCc2ccccc2)CC1 (stereo unspecified)	9%[46.1 µM]	-3%	-5%	?	1%	?
COc1cccc(-n2nnc3c(=O)n(Cc4ccc(Cl)cc4)cnc32)c1	2%	31%	/	?	/	7
CC(=O)NC1=C(Nc2ccc(N(C)C)cc2)C(=O)c2ccccc2C1=O	?	-12%	?	1.6µM*	-8%	-88*
CCOC(=O)C1(CCc2ccccc2)CCN(Cc2csc(C(C)=O)c2)CC1	?	13µM*	-26%	-14%	?	?
O=C(Cc1cc(=O)[nH][nH]1)N/N=C/c1cccc2ccccc12	/	7%	/	/	/	-90*
SMILES	Marburg entry inh	FMDV antiviral	Vaccinia mCherry	Lassa entry inh	Vaccinia Venus	HCMV antiviral
O=C(c1cc(-c2ccco2)on1)N1CCN(C(c2ccccc2)c2ccccc2)CC1	?	?	/	-17%	/	-104*
CCc1c(-c2ccccc2F)ncn1Cc1cccc(-c2ccccc2)c1	/	?	?	/	?	-71*
CSCCCNC(=O)c1ccc(OC2CCN(CCc3ccccc3)CC2)cc1	/	34%	/	/	/	0
Clc1ccc(Cn2ncc3c(N4CCN(c5ccccc5)CC4)ncnc32)cc1	/	13µM*	?	/	?	-102*
COc1cc(C2CC(=O)c3c([nH]c(C(=O)OCc4ccc(C)cc4)c3C)C2)cc(OC)c1OC (stereo unspecified)	?	14µM*	?	-12%[46.1 µM]	-29%[7.34 µM]	-18
COc1ccc([C@]23Cc4ccccc4[C@H](O2)C2=C(O3)C(=O)c3ccccc3C2=O)cc1	11%[14.2 µM]	/	/	/	/	/
CC(=NNC(=S)N(Cc1ccccn1)Cc1ccccn1)c1cnccn1	?	-6%	1.4µM*	2.8µM*	3.5µM*	-98*
CCCn1c(SCc2nc(-c3cc(OC)ccc3OC)no2)nnc1-c1ccc(Cl)cc1	-24%[46.1 µM]	?	-7%	-18%[46.1 µM]	-12%	-19
CCOC(=O)c1c(C)[nH]c(C)c1S(=O)(=O)N1CCCC(C(=O)Nc2ccc(C)c(N(C)C)c2)C1 (stereo unspecified)	/	22%	-16%	0%[46.1 µM]	-6%	-6
CCN(CC)CCNC(=S)Nc1ccc2nc(N3CCCC3)cc(C)c2c1	4.1µM*	-12%	/	?	/	-30
Cc1csc(NC(=O)c2cn3ccccc3n2)n1	?	14µM*	0%	4µM*	-6%	0
Oc1ccc(C[C@H]2CN([C@@H](Cc3ccccc3)CN3CCC[C@@H]3CN3C(=S)NC[C@@H]3Cc3ccccc3)C(=S)N2CC2CCCCC2)cc1	/	-17%	6%	/	-11%	-7
COc1ccc(OC)c(-c2ccc(O)c(CN3CCc4c([nH]c5ccccc45)C3)c2)c1	/	-11%	-9%	/	-7%	/
O=C(NCCc1csc(-c2ccc(C(F)(F)F)cc2)n1)C(=O)Nc1cc(F)ccc1F	/	?	-1%	25%[46.1 µM]	-10%	-34
COc1cc2nc(N3CCN(C)CC3)nc(NC3CCN(Cc4ccccc4)CC3)c2cc1OC	/	/	-1%	/	-27%	/
CN(N=Nc1ccccc1C(=O)O)C1CCCCC1	/	0%	?	/	-13%	-6
O=C(COc1ccc(F)cc1Cl)Nc1nc(-c2ccccn2)cs1	/	/	/	/	/	-82*
Cc1ccc(Cl)cc1NC(=O)NCc1ccccn1	/	27%	/	/	/	-24
O=C(NC1C2CCCC1CN(C1CC1)C2)c1ccc(Cl)cc1 (stereo unspecified)	/	?	/	/	/	-64*
Cn1nc(C(C)(C)C)cc1C(=O)NCc1ccc2c(c1)OCO2	/	?	/	/	/	-83*
CNCCC(Oc1ccccc1C)c1ccccc1 (stereo unspecified)	14µM*	/	/	?	/	/
C=CCCCC=C(C)[C@H](OCc1ccc(OC)cc1)[C@H](CCC=C(C)C(N)=O)OC	10%[14.2 µM]	/	/	/	/	/
